PubChem BioAssay AID953 (National Center for Advancing Translational Sciences (NCATS), 2007)
This is one part of the list. Records with an inconclusive call do not appear. Activity calls are given as the source filed them. Calls come from the whole dose curve; as a rule, active = well fitted curve in the direction sought with a large enough effect; inconclusive = small, poorly fitted or top-dose-only effect, or effect the other way, or another doubt; inactive = no such curve, though single readings can be large or run the other way.

Test: Confirmation Concentration-Response Assay for Agonists of the Thyroid Stimulating Hormone Receptor: Activators of Intracellular cAMP Concentrations in Parental HEK 293
Conditions: parental HEK293 CNG biosensor, cAMP membrane potential fluorescence; series mostly up to 32.9 µM; activity change, negative = inhibition: at the top concentration
Source text: NIH Chemical Genomics Center [NCGC] NIH Molecular Libraries Screening Centers Network [MLSCN] MLSCN Grant: 1 X01 MH080680-01 PI Name: Dr. Marvin Gershengorn NCGC Assay Overview: This cell based assay utilized a cyclic nucleotide gated ion channel (CNG) as a biosensor for cAMP induction. HEK 293 cells stably expressing the modified CNG were purchased from BD biosciences (http://www.atto.com/products/actone/features_benefits.shtml) . Stimulation of cAMP production causes the CNG to open and subsequent membrane depolarization to occur. A fluorescent membrane potential dye (BD biosciences) was utilized to detect cAMP stimulation in cells. The cells were maintained in DMEM medium (Invitrogen) containing 10 % FBS (Hyclone), 100 units/ml Penicillin, 100 ug/ml Streptomycin (Invitrogen), and 250 ug/ml Geneticin (Invitrogen) and 1 ug/ml Puromycin (Invitrogen) at 37C in 5% CO2. This assay was used as a counterscreen to "Confirmation Concentration-Response Assay for Agonists of the Thyroid Stimulating Hormone Receptor", to control for compounds signaling through endogenous receptors and other targets of HEK 293 cells.
NCGC Assay Protocol Summary: High Throughput Screening. Freshly passaged cells were dispensed into 1536-well assay plates at 4 ul/well in DMEM containing phenol red (Invitrogen), 10% FCS (Hyclone), and 100 units/ml Penicillin, 100 ug/ml Streptomycin (Invitrogen) and incubated at 37 C with 5% CO2 for 20 to 36 hrs before the robotic screening. The screen was initiated by addition of 4 ul/well membrane potential dye containing 100 uM RO 20-1724 (Sigma Aldrich), followed by 60 min incubation at room temperature to allow for dye equilibration across the cell membrane. 23 nl/well compound or control was then added to the assay plates, which were incubated for additional 30 min before reading a Envision fluorescence plate reader (Perkin Elmer) in bottom-read mode for fluorescence intensity (emission at 590 nm). Keywords: cAMP, CNG Ion Channel, quantitative high throughput screening, qHTS, HTS, probe identification, CNG, cAMP, cyclic nucleotide gated ion channel PubChem

Row | SMILES | activity change, negative = inhibition
1 | O=C(COC(=O)C12CC3CC(CC(C3)C1)C2)NCc1ccco1 | -5.29% (inactive)
2 | CCOC(=O)c1cnc(-n2nc(C)cc2C)nc1-n1nc(C)cc1C | -6.3% (inactive)
3 | C=CCn1c(COc2ccccc2F)nnc1SCC(=O)N1CC(=O)Nc2ccccc21 | -6.56% [at 25.6 µM] (inactive)
4 | O=C(CN1C(=O)NC2(CCCCC2)C1=O)NCCC1=CCCCC1 | -9.98% (inactive)
5 | Cc1ccc(Nc2nc(CSc3nnnn3-c3ccccc3)cc(=O)[nH]2)cc1 | -123% [at 25.6 µM] (inactive)
6 | CCOC(=O)CSc1nnc(NC(=O)c2cccc(S(=O)(=O)N3CCCCC3)c2)s1 | -6.14% [at 25.6 µM] (inactive)
